From PubChem BioAssay (EPA / NIEHS)
Results filed as inconclusive are left out. The source made the active and inactive calls. How the source made its calls: active means hit-call score of the fitted dose curve at least 0.9, where 1 is the maximum; inconclusive means response in the unintended direction; inactive means score below 0.9.

Assay: ACEA_ER_AUC_viability: ACEA Biosciences xCELLigence Real-Time Cell Analysis on Estrogen Receptor Agonism for Viability (AID 2283782)
In short: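 Read-out: real-time electrical impedance (RT-CES) area under curve, loss of signal taken as reduced viability, normalized to DMSO baseline. T-47D cells, charcoal-stripped serum medium, compounds up to 100 uM final, continuous exposure, 80 h.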
In the case of CCCCCCCCCCCCCCCC[n+]1ccccc1, the AC50 is reported as 5.69 µM (active).
In the case of CC(C)=C[C@@H]1[C@@H](C(=O)OCc2coc(Cc3ccccc3)c2)C1(C)C, the outcome is reported as “inactive”.
In the case of COP(=S)(OC)Oc1cc(Cl)c(Cl)cc1Cl, the AC50 is reported as 88 µM (active).
For Cc1cc(Cl)ccc1O[C@H](C)C(=O)O, the outcome was “inactive”.
With O=C(O)CCC(F)(C(F)(F)F)C(F)(F)F the outcome was “inactive”.
In the case of O=P(O)(O)c1ccccc1, the outcome is reported as “inactive”.
With CCC(C)c1cccc(C(C)CC)c1O (stereo unspecified) the AC50 was 77.1 µM (active).
In the case of O=[N+]([O-])c1ccc2c3c(cccc13)CC2, the outcome is reported as “inactive”.
For COS(=O)(=O)c1ccc(C)cc1, the outcome was “inactive”.
For ClC1=C(Cl)[C@]2(Cl)[C@H]3[C@H]([C@H]4C=C[C@H]3C4)[C@@]1(Cl)C2(Cl)Cl, the AC50 was 83.2 µM (active).
With COP(=S)(OC)Oc1ccc(S(=O)(=O)N(C)C)cc1 the outcome was “inactive”.
In the case of COP(=O)(OC)OC, the outcome is reported as “inactive”.
With COc1ccccc1OC the outcome was “inactive”.
With O=[N+]([O-])c1c(Cl)c(Cl)cc(Cl)c1Cl the outcome was “inactive”.
For CCOC(=O)/C=C(C)/C=C/C[C@@H](C)CCCC(C)C, the AC50 was 87.8 µM (active).
With NC(=O)O the outcome was “inactive”.
For CCSC(C)CC1CC(=O)C(C(CC)=NOC/C=C/Cl)=C(O)C1 (stereo unspecified), the outcome was “inactive”.
For C=CC(=O)OCCCCCC(C)C, the outcome was “inactive”.
For CCOC(=O)CP(=O)(OCC)OCC, the AC50 was 36.8 µM (active).
For Nc1cccc(Cl)c1, the outcome was “inactive”.
In the case of CCCCCCCCCl, the outcome is reported as “inactive”.
In the case of CCOP(=S)(OCC)SCCS(=O)(=O)CC, the AC50 is reported as 57.6 µM (active).
With ClCc1cccnc1 the AC50 was 50 µM (active).
For CC(=O)OC(c1ccccc1)C(Cl)(Cl)Cl (stereo unspecified), the outcome was “inactive”.
With O=P(O)(O)CN(CP(=O)(O)O)CP(=O)(O)O the outcome was “inactive”.
For CCOP(=S)(OCC)Oc1ccc(S(C)=O)cc1 (stereo unspecified), the outcome was “inactive”.
For ClC1=C(Cl)[C@]2(Cl)[C@@H]3[C@@H](Cl)[C@@H](Cl)C[C@@H]3[C@@]1(Cl)C2(Cl)Cl, the outcome was “inactive”.
For ClCc1ccccn1, the AC50 was 50 µM (active).
In the case of CC(C)c1ccc(CO)cc1, the outcome is reported as “inactive”.
For C(=NC1CCCCC1)=NC1CCCCC1, the AC50 was 28.6 µM (active).
For O=C(c1ccccc1)C(Cl)Cl, the AC50 was 22.6 µM (active).
In the case of CC1CN1P(=O)(N1CC1C)N1CC1C (stereo unspecified), the AC50 is reported as 64.1 µM (active).
For CC(=[OH+])/C=C(/C)[O-].CC(=[OH+])/C=C(/C)[O-].CC(=[OH+])/C=C(/C)[O-].[Fe], the outcome was “inactive”.
With Cc1cc(=O)[nH]o1 the outcome was “inactive”.
For C=CC(=O)N(C)C, the AC50 was 50 µM (active).
With O=C(O)Cc1ccccc1 the AC50 was 50 µM (active).
